Experimental data as given in PubChem BioAssay AID743171 (National Center for Advancing Translational Sciences (NCATS), 2013).
Several values for one entry are separate records, joined by “and”; a condition that tells them apart may be missing. Equal values may be shown once. Records with an inconclusive call do not appear. Activity calls are given as the source filed them. Calls follow the shape of the dose curve; as a rule, active = well fitted inhibition curve with a large enough effect; inconclusive = small, poorly fitted or top-dose-only effect; inactive = flat fitted curve, though single readings scatter.

Target: 15-hydroxyprostaglandin dehydrogenase [NAD(+)] (Homo sapiens) (UniProt P15428)
Experiment: Extended Characterization of HPGD Inhibitors: Activity in Primary Assay (HPGD)
Settings: recombinant HPGD, NADH fluorescence, PGE2 substrate
Text: The central role of HPGD is to inactivate prostaglandins such as prostaglandin E2 (PGE2) or prostaglandin D2 (PGD2). These prostaglandins are involved in a number of processes, including inflammation, differentiation, and cellular signaling, which makes HPGD an important target for pharmacological intervention. Inhibition of 15-PGDH (HPGD) activity was screened by utilizing prostaglandin as an electron donor and NAD+ as an electron acceptor/cofactor. An increase in the fluorescence intensity due to conversion of NAD+ to NADH was used to measure the enzyme activity. All compounds were screened using a qHTS approach, where compounds are assayed using at least seven concentrations to generate concentration-response curves for every compound. Briefly, qHTS uses an inter-plate dilution method where the first plate contains the highest concentration of a set of compounds in DMSO, while subsequent plates contain the same compounds in the same well locations, but at successive lower concentrations. NIH Chemical Genomics Center [NCGC] NIH Molecular Libraries Probe Centers Network [MLPCN] MLPCN Grant: MH084681 Assay Submitter (PI): Structural Genomics Consortium
Three uL of enzyme (20 nM final concentration) were dispensed to 1536-well Greiner black solid bottom plates. Compounds (23 nL) were transferred via Kalypsys PinTool. The plates were incubated for 15 min at room temperature, and then 1 uL of substrate/cofactor solution (Substrate/cofactor solution: 1 mM NAD+ and 30 uM prostaglandin (Sigma, prostaglandin E2, #P5640)) were added to start the reaction. The plates were immediately transferred to and read 4 times every 30 seconds on a ViewLux High-throughput CCD imager (Perkin-Elmer) using 340 nm excitation and 450 nm emission fluorescence protocol. The fluorescence intensity difference between the last and the first time points, normalized against controls, was used to compute reaction progress.

Sequence of 15-hydroxyprostaglandin dehydrogenase [NAD(+)] (Homo sapiens) (P15428 whole entry, looked up): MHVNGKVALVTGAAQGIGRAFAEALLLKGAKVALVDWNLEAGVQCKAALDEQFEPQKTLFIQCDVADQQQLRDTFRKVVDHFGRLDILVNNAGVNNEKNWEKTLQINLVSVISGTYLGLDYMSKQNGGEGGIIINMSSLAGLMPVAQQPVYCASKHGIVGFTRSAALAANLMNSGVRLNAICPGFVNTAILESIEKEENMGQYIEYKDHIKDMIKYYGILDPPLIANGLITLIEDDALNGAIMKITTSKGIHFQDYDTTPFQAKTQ

Row | Compound | Potency
1 | Cc1cc(-c2nnc3n2CCCCC3)c(C)n1-c1cccnc1 | 271 nM (active)
2 | COc1ccc(-n2c(C)cc(-c3nnc4n3CCCCC4)c2C)cc1 | 85.7 nM (active)
3 | Cc1cc(-c2nnc3n2CCCCC3)c(C)n1-c1ccc(Cl)cc1 | 38.3 nM (active)
4 | Cc1cccc(-n2cnc3cc(C(=O)N4CCCC(C)C4)ccc32)c1 (stereo not given) | 21.5 nM (active)
5 | Cc1cc(-c2nnc3n2CCCCC3)c(C)n1-c1ccc(C(C)(C)C)cc1 | 85.7 nM (active) and 136 nM (active)
